Reference: paper PMC8384837, “Expanding the binding specificity for RNA recognition by a PUF domain”
Positions count from the first letter of the chain named.

Legend:
Assay in all cases: yeast three-hybrid, YBZ-1, SC-Leu-His + 0.5 mM 3-AT, 4 days
Settings in all cases: tags: N-Gal4 AD-HA kept; label: inside an RPR1-promoter hybrid RNA with tandem MS2 sites; ssRNA
[1] = molecular target: PUM1 PUF domain R3-APL (Homo sapiens, UniProt Q14671 828-1176, C935A;R936P;Q939L)
Method in brief: (§1)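 Sequencing with Illumina followed PCR amplification of the repeat regions from transformants grown four days on SC-Leu (input) or SC-Leu-His + 0.5 mM 3-AT (selection). The transformants were strain YBZ-1 with a LexA–MS2 coat fusion and a HIS3 reporter, carrying Pumilio-1 PUF domain libraries and matching RNA elements. The interaction score is the log change in variant frequency from input to selection, computed in log2 with a pseudocount of 1 for absent variants.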

[2] = molecular target: PUM1 PUF domain R4-SRL (Homo sapiens, UniProt Q14671 828-1176, N971S;H972R;Q975L)
Method in brief: as §1

[3] = molecular target: PUM1 PUF domain R4-YRL (Homo sapiens, UniProt Q14671 828-1176, N971Y;H972R;Q975L)
Method in brief: as §1

[4] = molecular target: PUM1 PUF domain R5-QRK (Homo sapiens, UniProt Q14671 828-1176, C1007Q;Q1011K)
Method in brief: as §1

[5] = molecular target: PUM1 PUF domain R8-RHG (Homo sapiens, UniProt Q14671 828-1176, N1122R;Y1123H;Q1126G)
Method in brief: as §1

[6] = molecular target: T1, PUM1 PUF domain R6-RFC (Homo sapiens, UniProt Q14671 828-1176, N1043R;Y1044F;Q1047C)
T1 sequence: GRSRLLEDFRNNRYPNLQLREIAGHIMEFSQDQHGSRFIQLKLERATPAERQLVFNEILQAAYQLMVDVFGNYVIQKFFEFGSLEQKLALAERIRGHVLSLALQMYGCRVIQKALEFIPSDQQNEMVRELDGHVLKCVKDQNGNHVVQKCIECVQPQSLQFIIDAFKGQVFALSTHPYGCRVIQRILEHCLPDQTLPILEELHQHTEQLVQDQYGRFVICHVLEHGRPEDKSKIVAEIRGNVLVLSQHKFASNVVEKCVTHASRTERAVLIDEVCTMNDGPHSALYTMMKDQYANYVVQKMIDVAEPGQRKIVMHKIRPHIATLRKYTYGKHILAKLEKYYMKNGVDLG
Method in brief: as §1

[7] = molecular target: T2, PUM1 PUF domain R6-HFR (Homo sapiens, UniProt Q14671 828-1176, N1043H;Y1044F;Q1047R)
T2 sequence: T1 sequence with R216H, C220R
Method in brief: as §1

[8] = molecular target: T3, PUM1 PUF domain R6-KWK (Homo sapiens, UniProt Q14671 828-1176, N1043K;Y1044W;Q1047K)
T3 sequence: T1 sequence with R216K, F217W, C220K
Method in brief: as §1

[9] = molecular target: PUM1 PUF domain R8-LYW (Homo sapiens, UniProt Q14671 828-1176, N1122L;Q1126W)
Method in brief: as §1

[10] = molecular target: PUM1 PUF domain R5-RHQ (Homo sapiens, UniProt Q14671 828-1176, C1007R;R1008H)
Method in brief: as §1

[11] = molecular target: PUM1 PUF domain R5-KST (Homo sapiens, UniProt Q14671 828-1176, C1007K;R1008S;Q1011T)
Method in brief: as §1

[12] = molecular target: PUM1 PUF domain R5-RPD (Homo sapiens, UniProt Q14671 828-1176, C1007R;R1008P;Q1011D)
Method in brief: as §1

[13] = molecular target: PUM1 PUF domain R5-RNW (Homo sapiens, UniProt Q14671 828-1176, C1007R;R1008N;Q1011W)
Method in brief: as §1

[14] = molecular target: T4, PUM1 PUF domain R6-IFS (Homo sapiens, UniProt Q14671 828-1176, N1043I;Y1044F;Q1047S)
T4 sequence: T1 sequence with R216I, C220S
Method in brief: as §1

[15] = molecular target: PUM1 PUF domain R2-LWV (Homo sapiens, UniProt Q14671 828-1176, N899L;Y900W;Q903V)
Method in brief: as §1

[16] = molecular target: PUM1 PUF domain R7-RRC (Homo sapiens, UniProt Q14671 828-1176, S1079R;N1080R;E1083C)
Method in brief: as §1

[17] = molecular target: PUM1 PUF domain R3-WCL (Homo sapiens, UniProt Q14671 828-1176, C935W;R936C;Q939L)
Method in brief: as §1

[18] = molecular target: PUM1 PUF domain R3-RIG (Homo sapiens, UniProt Q14671 828-1176, C935R;R936I;Q939G)
Method in brief: as §1

[19] = molecular target: PUM1 PUF domain R1-GGQ (Homo sapiens, UniProt Q14671 828-1176, S863G;R864G)
Method in brief: as §1

## GGCUAGAACUAGUGGAUCCCCCGGCGCCCGGCGGCUCGAGCCCGGGUAAGUGUAAAUAGUCUGCAUGCCGCCGGGCGCCAUGCCUGCAGGUCGACUCUAGAAAACAUG
[1]
  binding signal: 3.04 log2 enrichment (interaction score)
[2]
  binding signal: 3.87 log2 enrichment (interaction score)
[3]
  binding signal: 3.01 log2 enrichment (interaction score)
[4]
  binding signal: 2.97 log2 enrichment (interaction score)
[5]
  binding signal: 4.31 log2 enrichment (interaction score)
[6]
  binding signal: 4.13 log2 enrichment (interaction score)
[7]
  binding signal: 6.79 log2 enrichment (interaction score)
[8]
  binding signal: 4.71 log2 enrichment (interaction score)
[9]
  binding signal: 2.44 log2 enrichment (interaction score)

## GGCUAGAACUAGUGGAUCCCCCGGCGCCCGGCGGCUCGAGCCCGGGUAAGUGUGAAUAGUCUGCAUGCCGCCGGGCGCCAUGCCUGCAGGUCGACUCUAGAAAACAUG
[10]
  binding signal: 4.24 log2 enrichment (interaction score)

## GGCUAGAACUAGUGGAUCCCCCGGCGCCCGGCGGCUCGAGCCCGGGUAAGUGUCAAUAGUCUGCAUGCCGCCGGGCGCCAUGCCUGCAGGUCGACUCUAGAAAACAUG
[11]
  binding signal: 4.03 log2 enrichment (interaction score)
[12]
  binding signal: 3.41 log2 enrichment (interaction score)
[13]
  binding signal: 0.29 log2 enrichment (interaction score)

## GGCUAGAACUAGUGGAUCCCCCGGCGCCCGGCGGCUCGAGCCCGGGUAAGUGUUAAUAGUCUGCAUGCCGCCGGGCGCCAUGCCUGCAGGUCGACUCUAGAAAACAUG
[11]
  binding signal: 2.74 log2 enrichment (interaction score)
[12]
  binding signal: 2.4 log2 enrichment (interaction score)
[13]
  binding signal: 2.82 log2 enrichment (interaction score)

## GGCUAGAACUAGUGGAUCCCCCGGCGCCCGGCGGCUCGAGCCCGGGUAAGCGUAAAUAGUCUGCAUGCCGCCGGGCGCCAUGCCUGCAGGUCGACUCUAGAAAACAUG
[5]
  binding signal: 4.32 log2 enrichment (interaction score)
[9]
  binding signal: 3.09 log2 enrichment (interaction score)

## GGCUAGAACUAGUGGAUCCCCCGGCGCCCGGCGGCUCGAGCCCGGGUAAGUGAAAAUAGUCUGCAUGCCGCCGGGCGCCAUGCCUGCAGGUCGACUCUAGAAAACAUG
[6]
  binding signal: 1.2 log2 enrichment (interaction score)
[14]
  binding signal: 5.65 log2 enrichment (interaction score)

## GGCUAGAACUAGUGGAUCCCCCGGCGCCCGGCGGCUCGAGCCCGGGUAAGUGUAAAAAGUCUGCAUGCCGCCGGGCGCCAUGCCUGCAGGUCGACUCUAGAAAACAUG
[15]
  binding signal: 4.15 log2 enrichment (interaction score)

## GGCUAGAACUAGUGGAUCCCCCGGCGCCCGGCGGCUCGAGCCCGGGUAAGUGCAAAUAGUCUGCAUGCCGCCGGGCGCCAUGCCUGCAGGUCGACUCUAGAAAACAUG
[7]
  binding signal: 2.56 log2 enrichment (interaction score)

## GGCUAGAACUAGUGGAUCCCCCGGCGCCCGGCGGCUCGAGCCCGGGUAAGUUUAAAUAGUCUGCAUGCCGCCGGGCGCCAUGCCUGCAGGUCGACUCUAGAAAACAUG
[16]
  binding signal: 4.95 log2 enrichment (interaction score)

## GGCUAGAACUAGUGGAUCCCCCGGCGCCCGGCGGCUCGAGCCCGGGUAAGUCUAAAUAGUCUGCAUGCCGCCGGGCGCCAUGCCUGCAGGUCGACUCUAGAAAACAUG
[16]
  binding signal: 4.91 log2 enrichment (interaction score)

## GGCUAGAACUAGUGGAUCCCCCGGCGCCCGGCGGCUCGAGCCCGGGUAAGUGUAAGUAGUCUGCAUGCCGCCGGGCGCCAUGCCUGCAGGUCGACUCUAGAAAACAUG
[17]
  binding signal: 3.36 log2 enrichment (interaction score)
[18]
  binding signal: 3.19 log2 enrichment (interaction score)

## GGCUAGAACUAGUGGAUCCCCCGGCGCCCGGCGGCUCGAGCCCGGGUAAGUGUAAAUCGUCUGCAUGCCGCCGGGCGCCAUGCCUGCAGGUCGACUCUAGAAAACAUG
[19]
  binding signal: 1.77 log2 enrichment (interaction score)

## GGCUAGAACUAGUGGAUCCCCCGGCGCCCGGCGGCUCGAGCCCGGGUAAGUGUAAAUUGUCUGCAUGCCGCCGGGCGCCAUGCCUGCAGGUCGACUCUAGAAAACAUG
[19]
  binding signal: 2.33 log2 enrichment (interaction score)

## GGCUAGAACUAGUGGAUCCCCCGGCGCCCGGCGGCUCGAGCCCGGGUAAGUGUAAUUAGUCUGCAUGCCGCCGGGCGCCAUGCCUGCAGGUCGACUCUAGAAAACAUG
[18]
  binding signal: 2.45 log2 enrichment (interaction score)
